A selection: hits, their analogues and other compounds. The true share with any hit is near 1.7%.
HEK293 tox: cytotoxicity counter-screen for GLP-1 receptor inverse agonists. HEK293 cAMP-luciferase reporter cells, luminescence, 24 h. Potency, µM (doses to about 38.3 µM), for inactives: top-dose activity change, negative = inhibition, actives largely listed as inhibitors. 0.13% of 410,000 active;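 note: loss of luciferase light is scored as toxicity; % is set by controls: 0 for no effect and ±100 for the full control effect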
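1536-well qHTS counterscreen of the MLSMR; 200 cells/uL, 12 h pre-incubation, 23 nL cpd, 24 h at 37 deg C 5% CO2, luciferase detection reagent, 12 min RT, luminescence. Inhibition = undesired.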
PTHR1 ag: PTHR1 (human) receptor agonism; Potency, µM (series often up to 115 µM), inactives show at the top dose activation, usual class: activators; AID 743266; 0.075% of 410,000 active; Q03431; HEK293 GP2 PTHR1 cells, GloSensor cAMP luminescence, 1 h; note: nearly all actives have a fitted effect of over 55% in size
Target sequence (Q03431 whole entry, looked up): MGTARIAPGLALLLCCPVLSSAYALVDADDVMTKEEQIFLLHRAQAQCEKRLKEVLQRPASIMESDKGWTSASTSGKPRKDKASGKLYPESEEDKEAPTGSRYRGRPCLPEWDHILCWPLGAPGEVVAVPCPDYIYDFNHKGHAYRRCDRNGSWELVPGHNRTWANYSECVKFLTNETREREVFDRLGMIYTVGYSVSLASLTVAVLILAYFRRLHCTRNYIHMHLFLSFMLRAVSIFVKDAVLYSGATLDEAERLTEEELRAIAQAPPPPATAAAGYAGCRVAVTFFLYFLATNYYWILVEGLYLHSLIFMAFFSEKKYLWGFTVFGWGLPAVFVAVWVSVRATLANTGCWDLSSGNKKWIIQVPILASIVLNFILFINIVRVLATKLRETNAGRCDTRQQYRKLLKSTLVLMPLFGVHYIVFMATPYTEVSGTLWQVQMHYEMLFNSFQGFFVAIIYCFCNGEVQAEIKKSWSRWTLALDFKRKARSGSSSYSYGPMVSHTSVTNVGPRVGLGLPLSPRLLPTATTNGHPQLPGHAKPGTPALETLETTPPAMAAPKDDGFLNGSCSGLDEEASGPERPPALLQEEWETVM
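HEK-293-derived GP2 cells expressing PTHR1 and a GloSensor cAMP reporter, 3,000/well, plated overnight, given luciferin plus IBMX (each 0.5 mM as added) for 1 h at 37 °C, then compound for 1 h at 37 °C. Luminescence was read after 15 min at room temperature.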
GLP1R inv ag: inverse agonists of human GLP-1 receptor; AID 624417; P43220; 1.6% of 410,000 active; Potency, µM (doses to about 38.3 µM), without a hit: top-dose activity change, negative = inhibition, actives largely listed as inhibitors; HEK293 GLP-1R CRE-luciferase, luminescence, 24 h; GLP-1R form is constitutively active; note: % is set by controls: 0 for no effect and ±100 for the full control effect; nearly all actives have a fitted effect of over 55% in size
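Inverse agonism was detected as reduced cAMP-driven luciferase luminescence after 24 h compound treatment. The cells were HEK293 clones expressing constitutively active human GLP-1R with the reporter. Reporter-only and GPR119 cell lines served as counterscreen controls.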
GLP1R ag: agonists of human GLP-1 receptor | P43220 | HEK293 GLP-1R CRE-luciferase, luminescence, 4-6 h; cells express a hypersensitive GLP-1R form | Potency, µM (series often up to 45.6 µM), for inactives: top-dose activation, hits mostly activators | 0.007% of 380,000 active; note: % of control where 0% means no effect
* = called active by the depositor; i = inactive; ? = inconclusive; . = not tested or not shown; ! = a repeat was not active; [ ] = another dose, or the depositor's remark. Calls come from the whole dose curve; as a rule, active = well fitted curve in the direction sought with a large enough effect; inconclusive = small, poorly fitted or top-dose-only effect, or another doubt; inactive = no such curve, though single readings can be large; an effect the other way counts as inactive or inconclusive. Potency is the fitted concentration of half-maximal effect.

SMILES	HEK293 tox	PTHR1 ag	GLP1R inv ag	GLP1R ag
CC(C)(C)C(=O)C(Oc1ccc(Cl)cc1)n1ccnc1 (configuration not stated)	.	.	.	9%
CC(C)Oc1cc(F)ccc1-c1cc(C(=O)Nc2ccccc2)[nH]n1	-2%	-13%	11µM*	28%
CC1(C)CC(NC(=O)c2ccc(Cl)c(Cl)c2)CC(C)(C)N1	7%	0%	?	2%
COc1ccc(-c2[nH]ncc2C(=O)NCc2cccc(F)c2)cc1	1%	i	16%	.
CCOc1ccc(CNC(=O)C2CCCN(S(=O)(=O)N3CC(C)CC(C)C3)C2)cc1OC (configuration not stated)	-2%	i	?	7%
O=C(NCc1ccncc1)c1cccc(S(=O)(=O)NCc2ccccc2)c1	-8%	-8%	5%	2%
CC1=Nc2cc(C(=O)NC3CCCC3)ccc2Sc2ccc(Cl)cc21	?	-65%	1.6µM*	.
OCC1(Cc2cccc(Cl)c2)CCCN(Cc2ccc(F)c(F)c2)C1 (configuration not stated)	6%	-24%	10µM*	1%
O=C(NCCN1C(=O)S/C(=C\c2ccccc2F)C1=O)C1=COCCO1	-29%	-15%	1µM*	6%
O=C(N/N=C/c1ccc(-c2ccccc2C(=O)O)o1)c1cccs1	-6%	-7%	3%	0%
CCOC(=O)c1cc(-c2ccccc2)n(-c2cccc(C(=O)Nc3cccc(F)c3)c2)c1C	-19%	-13%	?	.
CCCCn1nnnc1C1(C)CCC(=O)N1CCc1ccccc1F (configuration not stated)	-37%	i	?	-1%
O=C(NCc1ccc(F)cc1)C(Cc1ccccc1)n1cccc1 (configuration not stated)	2%	-15%	11µM*	3%
Cc1ccc(NC(=S)NCc2ccc3[nH]c4c(c3c2)CCCC4)cc1	?	-18%	13µM*	11%
O=C(COc1ccc(Cl)cc1)NC1=NN(c2ccccc2)C(=O)C1	0%	-29%	?	-2%
CCN1CCCC1CNC(=O)c1ccc(Sc2ccccc2Cl)c([N+](=O)[O-])c1 (configuration not stated)	-28%	i	3.2µM*	7%
Cc1ccc(-c2noc(CN(C(=O)CCCCCN3C(=O)c4ccccc4C3=O)C(C)C)n2)cc1	-7%	-74%[57.5 µM]	6.3µM*	3%
COc1ncnc2c1ncn2CCCNCC(c1ccccc1)c1ccccc1	-8%	-26%	-24%	7%
Nc1nc(NCCOCCO)nc(N2CCCCCC2)c1[N+](=O)[O-]	1%	i	29%	19%
COc1ccc(NC(=O)CSc2nnnn2-c2ccccc2F)cc1	-1%	-14%	-7%	-5%
Fc1ccccc1C1c2cccn2CCN1C(=S)Nc1ccc(Br)cc1 (configuration not stated)	?	-5%	4.5µM*	-5%
CCCCNC(=O)C1(C)CCCCN1Cc1ccccc1-c1ccccc1 (configuration not stated)	-7%	-15%	2.5µM*	-5%
COc1ccc(CCc2ccnc3ccccc23)cc1	-1%	-20%	?	38%
COc1ccc(NC(=S)NC(C)C(c2ccccc2)N2CCOCC2)cc1 (configuration not stated)	0%	i	-13%	12%
O=C(OCc1ccccc1)c1cccnc1	.	.	.	0%
SMILES	HEK293 tox	PTHR1 ag	GLP1R inv ag	GLP1R ag
CCOC(=O)C1(CCCc2ccccc2)CCN(C(=O)CSC)CC1	4%	-18%	?	13%
Cc1ccc(C(C)C)cc1OCCOCCN1CCCC1	-8%	i	7.9µM*	-2%
CC1(C)CC(=O)c2cc(C(=O)NNc3ccccc3)c(=O)n(-c3ccccc3)c2C1	-8%	i	1µM*	2%
O=C(NCCc1ccc(Cl)cc1)C1CCCN(S(=O)(=O)N2CCCCCC2)C1 (configuration not stated)	-3%	-37%	5.6µM*	10%
N#CCc1ccc(OCCCN2CCC(C(O)(c3ccccc3)c3ccccc3)CC2)cc1	?	-18%	?	0%
C=CCN(c1ccccc1OC)S(=O)(=O)c1cccc(C(=O)NCc2cccs2)c1	8%	-13%	?	11%
Cc1ccc(-c2cc(C(F)(F)F)nc(SCC(=O)c3cccc([N+](=O)[O-])c3)n2)cc1	62%	-15%	5.6µM*	-3%
CC(C)c1ccc(NC(=O)C(c2ccc3c(c2)OCO3)N2CCN(C(=O)c3ccco3)CC2)cc1 (configuration not stated)	-29%	i	10µM*	1%
CCOC(=O)c1ccc(Oc2nc(NC(C)(C)C)nc(N(C)C)n2)cc1	-19%	-24%[57.5 µM]	7.9µM*	3%
CCc1nc2ccccc2nc1N1CCN(S(=O)(=O)c2ccccc2)CC1	-10%	-19%	-18%	1%
COc1cc(C(=O)Nc2ccc(-c3cc(C(F)(F)F)nn3-c3ccccc3)cc2)cc(OC)c1OC	-6%	i	7.9µM*	.
COc1ccc(C(C#N)C2(C)OCCO2)cc1OC (configuration not stated)	0%	i	10%	4%
CCn1c(SCC(=O)c2cc(C)n(C)c2C)nnc1-c1ccccc1	-14%	-8%	-27%	-6%
Cc1ccc(NC(=S)N/N=C2/CCCCc3ccccc32)cc1	5%	i	3.5µM*	13%
Cc1cc(C)c(S(=O)(=O)N2CCN(C(=O)c3ccc(-n4nc(C)c(Cl)c4C)cc3)CC2)c(C)c1	7%	-11%	7.1µM*	1%
COc1ccc2c(c1)C1=NN(/C(C)=C/C(C)=O)C(c3ccc(F)cc3)C1CC2 (configuration not stated)	20%	-70%	0%	9%
O=C(Nc1ccc2c(c1)OCO2)c1cc(C2CCCCN2C(=O)c2ccc3c(c2)CCO3)on1 (configuration not stated)	0%	-22%	10µM*	-2%
COc1cc(/C=N/N=C2/C(=O)Nc3ccccc32)ccc1O	?	i	86%	6%
CC(=O)n1cc(Nc2ccccc2C(=O)O)c2ccccc21	2%	i	-1%	-9%
Cc1noc(C)c1COC(=O)c1cccc(S(=O)(=O)N2c3ccccc3CC2C)c1 (configuration not stated)	3%	i	14µM*	3%
COc1ccc(C=C2C(=O)OC(C)(C)OC2=O)cc1OC	7%	0%	22%	-14%
CN1CCN(C2Cc3cc(Cl)ccc3Sc3cc(F)ccc32)CC1 (configuration not stated)	?	i	5µM*	7%
